This is an account of results in ChEMBL document CHEMBL1157539, “Thousands of chemical starting points for antimalarial lead identification” (Nature, 2010).

Assay type in all cases: functional
In assay [1] the test system is Plasmodium falciparum. The experiment in a line: GSK_TCMDC: Inhibition of Plasmodium falciparum 3D7 in whole red blood cells, using parasite LDH activity as an index of growth. Test compounds present at 2uM.
Assay [2] deals with Plasmodium falciparum. The experiment in a line: GSK_TCMDC: Inhibition of Plasmodium falciparum Dd2 in whole red blood cells, using parasite LDH activity as an index of growth. Test compounds present at 2uM.
Assay [3] relates to HepG2. The experiment in a line: GSK_TCMDC: Percent inhibition of human HepG2 cell line. Test compounds present at 10uM.

On to `Brc1ccc(Nc2ccnc3cc(-c4nccs4)ccc23)cc1Oc1ccnc2cc(-c3nccs3)ccc12`, for which the Inhibition in assay [1] is listed as 91%; in assay [2], 83%; in assay [3], 15%.
On to `Oc1ccccc1CN1CCC2(CCCN(Cc3ccccc3F)C2)C1` (stereo unspecified), for which the Inhibition in assay [1] stood at 98%; in assay [2], 83%; in assay [3], 13%.
`CCN1CCN(C(=O)NC(C(=O)N(C)Cc2ccc(-c3ccc(C(F)(F)F)cc3)cc2)c2cccs2)C(=O)C1=O` (stereo unspecified): the Inhibition in assay [1] amounted to 99%; in assay [2] it was 95%; in assay [3], 0%.
Regarding `Cc1cccc2nc(-c3ccc(-c4cccc(CNCCc5ccncc5)c4)cc3)[nH]c12.O=C(O)C(F)(F)F`, the Inhibition in assay [1] was determined as 100%; in assay [2], 95%; in assay [3], 28%.
Take `Cl.NOCCCCOc1cc(Cl)c(Cl)cc1Cl`: the Inhibition came to 92% in assay [1], 5% in assay [2] and 6% in assay [3].
With `C[C@@H]([C@@H](CCCc1ccc(Cl)cc1)C(=O)N[C@H](C(=O)Nc1cccnc1)C(C)(C)C)N(O)C=O`, the Inhibition in assay [1] came out at 100%; in assay [2], 99%; in assay [3] it was 7%.
On to `CC(C)C[C@H](Nc1ccnc(NCC2CCCCC2)n1)C(=O)Nc1ccccc1.O=C(O)C(F)(F)F`, for which the Inhibition in assay [1] was 87%; in assay [2] it was 42%; in assay [3], 6%.
On to `O=C(/C=C/c1ccc(Cl)c(Cl)c1)NCCCCCN1CCCC(CNC(=O)Nc2ccc(C(F)(F)F)cc2)C1` (stereo unspecified), for which the Inhibition in assay [1] is reported as 100%; in assay [2], 7%; in assay [3], 27%.
In the case of `O=C(/C=C/c1ccc(Cl)c(Cl)c1)NCCCCCN1CCC(c2n[nH]c(-c3ccccc3)c2Br)CC1`, the Inhibition was 95% in assay [1], 23% in assay [2] and 100% in assay [3].
For `Fc1ccc(Nc2ccnc3cc(I)ccc23)c(Cl)c1`, the Inhibition in assay [1] is 95%; in assay [2], 24%; in assay [3], 35%.
As to `O=C(O)c1ccc2c(c1)N(C(=O)CNCc1ccc(F)cc1)CC(=O)N2CCCc1ccccc1`, the Inhibition came out at 95% in assay [1], 0% in assay [2] and 1% in assay [3].
Turning to `Cl.NC1=NC2(CCCC2)C(c2ccc(Cl)c(Cl)c2)C(N)=N1` (stereo unspecified), the values for the Inhibition in assay [1], in assay [2] and in assay [3] were 92%, 3% and 7%, respectively.
The matching figures for `O=C(Nc1ccc(Cn2ncc(N3CCCNCC3)c(Cl)c2=O)cc1)Nc1cc(F)cc(C(F)(F)F)c1.O=C(O)C(F)(F)F`: 100%, 44% and 35%.
For `O=C(O)c1cccnc1Sc1ccc(Cl)cc1`, the Inhibition in assay [1] was 100%; in assay [2] it was 4%; in assay [3] it was 5%.
Turning to `CC(C)c1sc(N2CCCCC2)nc1C(=O)Nc1ccc(F)cc1C(F)(F)F.O=C(O)C(F)(F)F`, the Inhibition in assay [1] is reported as 100%; in assay [2] it was 98%; in assay [3], 0%.
Consider `Cc1nc(-c2ccc3c(c2)CCN(CCC2CCC(NC(=O)c4cc5cccc(Cl)c5[nH]4)CC2)CC3)no1.Cl` (stereo unspecified), for which the Inhibition came to 100% in assay [1], 46% in assay [2] and 36% in assay [3].
The matching figures for `CCCNCc1ccc(-c2ccc(CN(Cc3cccs3)C(=O)C3CCN(C)CC3)cc2)nc1.O=C(O)C(F)(F)F`: 99%, 35% and 10%.
In the case of `Cc1cc(Nc2cccc(C(F)(F)F)c2)nc(N)n1`, the Inhibition in assay [1] is 98%; in assay [2], 24%; in assay [3] it was 5%.
In the case of `O=C(/C=C/c1ccc(Cl)c(Cl)c1)NC1CCN(CCNC(=O)c2cccc(Cl)c2)CC1.O=C(O)C(F)(F)F`, the results for the Inhibition in assay [1], in assay [2] and in assay [3] were 100%, 45% and 22%, respectively.
In the case of `Cl.O=c1cc(NCCCNCc2cc3ccccc3s2)[nH]c2ccccc12`, the results for the Inhibition in assay [1], in assay [2] and in assay [3] were 89%, 0% and 3%, respectively.
As for `O=C(c1cc2nc3c(c(C(F)(F)F)n2n1)CCc1ccccc1-3)N1CCN2CCCC2C1` (stereo unspecified), the Inhibition in assay [1] is 94%; in assay [2] it was 3%; in assay [3], 0%.
`Clc1ccc(CNc2ccnc(NCc3ccc4c(c3)OCCCO4)n2)c(Cl)c1`: the Inhibition is given as 94% in assay [1], 20% in assay [2] and 50% in assay [3].
`CCCC/C=C(\Cl)c1ccc(O)c2c1C[C@H]1C[C@H]3[C@H](N(C)C)C(O)=C(C(N)=O)C(=O)[C@@]3(O)C(O)=C1C2=O.Cl`: the Inhibition in assay [1] is listed as 90%; in assay [2], 98%; in assay [3] it was 16%.
The matching figures for `CCN(CC)CCOc1ccc(NC(=O)c2oc3ccccc3c2C=Cc2ccccc2)cc1.O=C(O)/C=C/C(=O)O`: 98%, 54% and 51%.
Take `CCOC(=O)c1ccc2[nH]c(-c3ccc(C(=O)NCc4ccc(C(C)(C)C)cc4)cc3)nc2c1`: the values for the Inhibition in assay [1], in assay [2] and in assay [3] were 94%, 34% and 0%, respectively.
Turning to `COc1nc2c(N3CCN(CCNCc4ccc5c(n4)NC(=O)CO5)CC3)ccnc2cc1F.Cl`, the Inhibition in assay [1] is 100%; in assay [2], 9%; in assay [3], 18%.
As for `CCCCN(CCCC)CCCN(CCCN(CCCC)CCCC)c1cc(C)nc(Nc2ccc(Br)cc2)n1.O=C(O)C(=O)O`, the Inhibition in assay [1] worked out at 99%; in assay [2] it was 98%; in assay [3], 51%.
For `O=C(Nc1cccc(F)c1)NC1CCN(c2ccnc3cc(Cl)ccc23)C1.O=C(O)C(F)(F)F` (stereo unspecified), the Inhibition in assay [1] came to 100%; in assay [2], 64%; in assay [3], 13%.
Regarding `CCC(CC)CN1C(=O)C(c2ccccc2)(c2ccccc2)N=C1N.O=CO`, the Inhibition in assay [1] worked out at 97%; in assay [2], 81%; in assay [3] it was 14%.
The matching figures for `CC(C)CN1C(=O)c2ccccc2C(C(=O)Nc2cccc(C#N)c2)C1c1cccs1` (stereo unspecified): 100%, 100% and 11%.
`O=C(/C=C/c1ccc(C(F)(F)F)cc1)NCCCCCN1CCCN(C(=O)Nc2ccc(Cl)c(C(F)(F)F)c2)CC1`: the Inhibition is 99% in assay [1], 31% in assay [2] and 64% in assay [3].
Consider `CCN(CC)S(=O)(=O)c1ccc(C(C)NC(=O)c2ccccc2COc2ccccc2)cc1` (stereo unspecified), for which the Inhibition stood at 100% in assay [1], 89% in assay [2] and 0% in assay [3].
The matching figures for `COc1ccc2nccc([C@@H](O)CN3CCC(NC(=O)/C=C/c4ccc(Cl)c(C(F)(F)F)c4)CC3)c2c1`: 100%, 89% and 11%.
For `COc1cc(C2Nc3ccc4ccccc4c3C3=C2C(=O)CC(C)(C)C3)ccc1Oc1ccc([N+](=O)[O-])cc1C#N` (stereo unspecified), the Inhibition in assay [1] came out at 99%; in assay [2], 94%; in assay [3], 8%.
For `COc1cc(CN2CCC(CO)(Cc3cccc(C(F)(F)F)c3)CC2)c(Cl)cc1O`, the Inhibition is given as 99% in assay [1], 64% in assay [2] and 12% in assay [3].
As for `CCOc1c(CNCCCNc2nc3ccccc3[nH]2)cc(I)cc1OC.Cl`, the Inhibition in assay [1] was 100%; in assay [2], 4%; in assay [3], 42%.
The like results for `Cl.c1ccc(CC2=NCCN2)cc1` [TOLAZOLINE HYDROCHLORIDE] were, in that order, 94%, 0% and 3%.
In the case of `Cc1cc(NC(=O)Nc2ccc(N(C)C)cc2)c2cc(Cl)ccc2n1.Cl`, the figures for the Inhibition in assay [1], in assay [2] and in assay [3] were 100%, 50% and 0%, respectively.
As for `NCCc1cccc(-c2cnc3[nH]cc(-c4ccc(C(=O)O)cc4)c3c2)c1.O=C(O)C(F)(F)F`, the Inhibition in assay [1] stood at 99%; in assay [2], 98%; in assay [3], 4%.
With `OCCN1CCN(c2nc(Nc3cccc(F)c3)c3cnn(-c4ccccc4)c3n2)CC1`, the figures for the Inhibition in assay [1], in assay [2] and in assay [3] were 100%, 76% and 89%, respectively.
Consider `COc1cc(C(=O)NC2CCc3ccccc32)cc(Cl)c1OC` (stereo unspecified), for which the values for the Inhibition in assay [1], in assay [2] and in assay [3] were 85%, 60% and 12%, respectively.
The matching figures for `COc1ccc2ccc(F)c(CC(=O)N3CCOC(CNCc4cccc(-c5ccc(F)cc5)n4)C3)c2n1` (stereo unspecified): 92%, 1% and 5%.
Turning to `CCCCCCCC/C=C\CCCCCCCC(=O)NCc1ccc(O)c(OC)c1` [OLVANIL], the Inhibition in assay [1] turned out to be 96%; in assay [2] it was 93%; in assay [3], 0%.
The matching figures for `CCCCSc1c(CNCCCCCCNCc2ccc3ccccc3c2SCCCC)ccc2ccccc12.CS(=O)(=O)O`: 93%, 62% and 99%.
Take `CC(C)n1ncc2c(C(=O)N3CCCc4ccccc43)cc(-c3ccccc3)nc21`: the Inhibition is 100% in assay [1], 82% in assay [2] and 5% in assay [3].
On to `CC(C)c1ccc(NC(=O)NCCCC2CCCN(CCCCCNC(=O)/C=C/c3ccc(Cl)c(Cl)c3)C2)cc1` (stereo unspecified), for which the Inhibition in assay [1] came to 90%; in assay [2] it was 42%; in assay [3] it was 25%.
For `Cc1cc(NC(=O)Nc2ccc(I)c(OCCN(C)C)c2)ccc1Br.Cl`, the Inhibition amounted to 100% in assay [1], 42% in assay [2] and 18% in assay [3].
Regarding `CCCCCCCCNCC(O)c1cc(-c2ccc(Cl)cc2)nc2cc(C)ccc12` (stereo unspecified), the Inhibition in assay [1] is recorded as 99%; in assay [2] it was 99%; in assay [3], 0%.
As to `CC(=O)Nc1ccc(C(=O)Nc2cccc(-c3cccc(-c4nc5cccc(C)c5[nH]4)c3)c2)cn1`, the Inhibition in assay [1] amounted to 100%; in assay [2], 100%; in assay [3], 16%.
Turning to `COC(=O)c1ccc2nc(-c3ccc(/C=C/C(=O)NC4CCN(Cc5ccccc5)CC4)cc3)[nH]c2c1`, the Inhibition in assay [1] is given as 100%; in assay [2], 88%; in assay [3] it was 12%.
With `O=C(Nc1ccccc1)N(Cc1cccc(-c2ccc(CNCc3ccc4c(c3)OCO4)cc2)c1)C1CCN(Cc2ccccc2)CC1.O=C(O)C(F)(F)F`, the figures for the Inhibition in assay [1], in assay [2] and in assay [3] were 100%, 82% and 27%, respectively.
Regarding `C=CCc1cc(SC)ccc1Oc1ccc(N)cc1.Cl`, the Inhibition in assay [1] was 96%; in assay [2], 2%; in assay [3] it was 12%.

One may read the Inhibition as how much of the control response was suppressed. A lower Inhibition goes with a response near the control.
